# Assay results from PubChem BioAssay (Tox21).
# Where “and” joins values, the source holds several entries; their conditions need not be identical. Equal entries are not always repeated. Results filed as inconclusive are left out. Where a call stands in place of a potency, no number is given. Calls of active or inactive are those of the source. The call rests on the fitted dose curve; in most records, active means well fitted cell-killing curve with a large enough effect in the repeat runs; inconclusive means weak or mixed curves, or effect the other way; inactive means flat fitted curve, though single readings scatter.
# Experiment: qHTS assay to identify small molecule antagonists of the androgen receptor (AR) signaling pathway using the MDA cell line - cell viability counter screen (AID 743041; further: nearly all actives have a fitted effect of over 45% in size)
# Details: MDA-kb2 viability, CellTiter-Fluor, 16 h, cells co-treated with R1881 androgen agonist; series mostly up to 70.3 µM
# Source text: National Center for Advancing Translational Sciences [NCATS]
# NIH Chemical Genomics Center [NCGC]
# U.S. Environmental Protection Agency [EPA]
# National Institutes of Environmental Health Sciences [NIEHS]
# National Toxicology Program [NTP]
# U.S. Food and Drug Administration [FDA]
# Androgen receptor (AR), a nuclear hormone receptor, plays a critical role in AR-dependent prostate cancer and other androgen related diseases. Endocrine disrupting chemicals (EDCs) and their interactions with steroid hormone receptors like AR may cause disruption of normal endocrine function as well as interfere with metabolic homeostasis, reproduction, developmental and behavioral functions. To identify the compounds that inhibit AR signaling, MDA-kb2 AR-luc cell line (from ATCC, deposited by Wilson et al.) was used to screen the Tox21 10K compound library. MDA-kb2 AR-luc cell line is human breast carcinoma cell line that was stably transfected with a luciferase reporter gene under control of the MMTV promoter containing response elements for both androgen receptor (AR) and glucocorticoid receptor (GR). The cytotoxicity of the Tox21 compound library against the MDA-kb2 AR-luc cell line was tested in parallel by measuring the cell viability using CellTiter-Fluor assay (Promega, Madison, WI) in the same wells.
# Tox21 Assay Protocol Summary:
# MDA-kb2 AR-luc cells were dispensed at 3,000 cells/4 uL/well of culture medium into white wall/solid-bottom 1536-well plates using a Multidrop Combi (ThermoFisher Scientific, Waltham, MA) dispenser. After the assay plates were incubated at a 37C and 0% CO2 for 5 hr, 23 nL of compounds dissolved in DMSO, positive controls or DMSO only was transferred to the assay plate by a Pintool station (Kalypsys, San Diego, CA), followed by addition of 1 uL of agonist (R1881) in culture medium using a Bioraptr Flying Reagent Dispenser (FRD) workstation (Beckman Coulter, Indianapolis, IN, USA). The plates were incubated at a 37C and 0% CO2 for 16 h. After 15.5 h incubation, 1uL of CellTiter-Fluor reagent (Promega) was added using a Bioraptr FRD to each plate for measuring cytotoxicity. The fluorescence intensity was quantified on a ViewLux plate reader (PerkinElmer, Shelton, CT) following 30 min incubation at 37C and 0% CO2.
# Potency means the concentration at half of the fitted maximal effect.
row,SMILES,Potency
1,c1ccc2c(c1)Cc1ccccc1-2,inactive
2,COc1ccc(OC)cc1,inactive
3,CC1(C)NC(=O)NC1=O,inactive
4,CCOC(=O)c1ccc(N)cc1,inactive
5,O=C(O)c1ccccc1C(=O)O,inactive
6,O=S(=O)(O)c1ccccc1,inactive
7,CC(O)CC(C)(C)O (stereo not given),inactive
8,NCCN1CCNCC1,inactive
9,CCO[Si](CCC#N)(OCC)OCC,inactive
10,CCCCOC(=O)c1ccc(N)cc1,inactive
11,Nc1nc(N)nc(-c2ccccc2)n1,inactive
12,CC(C)(C#N)c1cc(Cn2cncn2)cc(C(C)(C)C#N)c1,inactive
13,CC(C)c1cccc(C(C)C)c1,inactive
14,CC(C)CCCCCCCOC(=O)CCCCC(=O)OCCCCCCCC(C)C,inactive
15,CNC(=S)N(C)C,inactive
16,CCCCCC(=O)O,inactive
17,CC(CCO)CC(C)(C)C (stereo not given),inactive
18,C=CCCCCCCCCC(=O)O,inactive
19,CSc1ccc(Cl)cc1,inactive
20,CC1(C)CC(N)CC(C)(CN)C1 (stereo not given),inactive

row,SMILES,Potency
1,C[C@]12CCC(=O)C=C1CC[C@@H]1[C@@H]2[C@@H](O)C[C@@]2(C)[C@H]1CC[C@]2(O)C(=O)CO,inactive
2,O=S(=O)(O)c1ccc(N=Nc2c(O)ccc3cc(S(=O)(=O)O)ccc23)cc1,30.8 µM (active) and 27.3 µM (active)
3,O=C1c2ccccc2CCc2ccccc21,inactive
4,COc1ccc(C)cc1N,inactive
5,NC(=S)NNC(N)=S,inactive
6,N#Cc1ccccc1,inactive
7,O=C1CCCC1,inactive
8,CC1(C)OC[C@@H]2O[C@@]3(C(=O)O)OC(C)(C)O[C@H]3[C@@H]2O1,inactive
9,CC(C)CC(C)O (stereo not given),inactive
10,O=C(O)c1cc2ccccc2cc1O,inactive
11,N[C@H](Cc1c[nH]c2ccccc12)C(=O)O,inactive
12,CCCCCCCCCCCCCCCC(=O)OC(C)C,inactive
13,OCc1cccc(Oc2ccccc2)c1,inactive
14,C=C(C)C(=O)OCC(C)C,inactive
15,Clc1ccccn1,inactive
16,COCCOC(=O)c1ccccc1C(=O)OCCOC,inactive
17,O=C(O)CCCCCCCCC(=O)O,inactive
18,CC(=O)Oc1ccc(C)cc1,inactive
19,COC(=O)c1cccnc1,inactive
20,CCCCCCO,inactive
